Records with an inconclusive call do not appear. Active and inactive are the calls of the source. Unless noted, calls follow the shape of the dose curve; as a rule, active = well fitted curve in the direction sought with a large enough effect; inconclusive = small, poorly fitted or top-dose-only effect, or another doubt; inactive = no such curve, though single readings can be large; an effect the other way counts as inactive or inconclusive.
Tests used:
[1] = qHTS Assay for Identification of Small Molecule Agonists for Hypoxia Response Element Signaling Pathway (AID 914; active = well fitted activation curve with a large enough effect in the signal ratio, with a control signal flat, not every such curve was filed as active; the % refers to the signal ratio; also: % of control where 0% means no effect); details: ME-180 (cervical carcinoma) HRE-bla reporter, beta-lactamase ratio, CoCl2, 17 h; activation: stronger effect = higher value
How it was run: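 HRE-bla ME-180 cells with beta-lactamase reporter under hypoxia response element, compounds with EC50 CoCl2 for 17 hours at 37 C. CCF4 substrate, 460nm/530nm emission ratio gave %Activity; AC50 from titration series.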

[2] = Confirmation and Secondary Assay for Modulators of Hemoglobin Beta Chain Splicing at IVS2 654 locus (AID 910);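 also: HeLa cells stably carrying EGFP split by mutant beta-globin IVS2-654 intron; % of control where 0% means no effect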
How it was run: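 HeLa cells stably expressing EGFP interrupted by β-globin IVS2-654 intron, seeded overnight in Opti-MEM/2% FCS, then treated 2 days at 37 °C. Restored splicing read as total peak GFP intensity per well by laser scanning cytometry (488 nm excitation, 500–520 nm emission); 500 nM antisense PNA as control.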

[3] = Confirmation and Secondary Assay for Modulators of Hemoglobin Beta Chain Splicing at IVS2 705 locus (AID 930);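 also: HeLa cells stably expressing the EGFP-705 splicing reporter; GFP fluorescence per well restored by corrected splicing of the IVS2-705 intron in EGFP; % of control where 0% means no effect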
How it was run: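 HeLa cells stably carrying EGFP interrupted by mutant beta-globin intron 2 (IVS2-705) treated 2 days at 37C with compound; 500 nM antisense PNA as control. Correct splicing read as total peak GFP intensity per well by laser-scanning cytometry.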

[4] = qHTS Assay for Identifying Gametocytocidal Compounds (AID 743244); also: potency is read from the fitted curve at half-maximal effect; details: P. falciparum 3D7 stage III-V gametocytes, alamarBlue, 72 h; max response: stronger effect = lower value
How it was run: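 Compounds are pinned into medium, gametocytes (stage III–V, 3D7, 20,000 cells/well) added, and plates held 72 h at 37 °C in 5% CO2. AlamarBlue follows for 24 h before fluorescence reading.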

[5] = qHTS profiling for inhibitors of Plasmodium falciparum (3D7) proliferation (AID 743322);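 also: infected erythrocytes exposed to compound for 72 h before lysis; 100% = DMSO vehicle wells and 0% = 0.29 µM artemisinin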; details: P. falciparum 3D7 proliferation; at 9.63 µM (top of the series)
How it was run: (§1)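 Erythrocytes infected with P. falciparum (0.3% parasitemia, 2.5% hematocrit) incubated with compounds 72 h at 37 C, 5% CO2. Lysis with saponin/Triton buffer containing SYBR Green I, overnight at room temperature in the dark; DNA fluorescence (485/535 nm) normalised to 0.29 uM artemisinin and DMSO.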

[6] = qHTS profiling for inhibitors of Plasmodium falciparum (DD2) proliferation (AID 743323; call rule not given here); details: lower = more inhibition; at 9.63 µM (top of the series)
How it was run: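 Parasite proliferation measured via DNA-dye fluorescence, as uninfected erythrocytes lack DNA. Cultures at 0.3% parasitemia and 2.5% hematocrit incubated 72 h with compound; signal scaled between vehicle and 0.29 uM artemisinin wells.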

[7] = qHTS profiling for inhibitors of Plasmodium falciparum (HB3) proliferation (AID 743324); details: Plasmodium falciparum HB3 blood-stage proliferation; at 9.63 µM (top of the series);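 also: 100% = DMSO vehicle wells and 0% = artemisinin-treated control wells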
How it was run: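 P. falciparum HB3 grown in erythrocytes (0.3% parasitemia, 2.5% hematocrit final) with compound for 72 h at 37 C, 5% CO2. Parasite DNA detected by SYBR Green after saponin/triton lysis overnight; normalized to 0.29 uM artemisinin and DMSO.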

[8] = qHTS profiling of the MIPE4 collection as inhibitors of Plasmodium falciparum (3D7) proliferation (AID 743344; call rule not given here;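 also: scaled between DMSO vehicle wells and 0.29 µM artemisinin as full inhibition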); details: P. falciparum 3D7 in erythrocytes, SYBR Green DNA fluorescence, 72 h; at 9.64 µM (top of the series)
How it was run: as §1

[9] = qHTS profiling of the MIPE4 collection as inhibitors of Plasmodium falciparum (DD2) proliferation (AID 743345; call rule not given here); details: P. falciparum Dd2 in erythrocytes, SYBR Green DNA, 72 h; at 9.64 µM (top of the series)
How it was run: as §1

[10] = qHTS profiling of the MIPE4 collection as inhibitors of Plasmodium falciparum (DD2) proliferation (Rep 2) (AID 743346; call rule not given here); details: P. falciparum Dd2 in erythrocytes, SYBR Green DNA, 72 h; at 9.64 µM (top of the series)
How it was run: as §1

[11] = qHTS profiling of the MIPE4 collection as inhibitors of Plasmodium falciparum (HB3) proliferation (AID 743347; call rule not given here;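 also: plate controls were DMSO vehicle wells for no effect and artemisinin wells for full effect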); details: P. falciparum HB3 in erythrocytes, SYBR Green DNA, 72 h; at 9.64 µM (top of the series)
How it was run: as §1

C[C@@H]1Cc2ccccc2N1NC(=O)c1ccc(Cl)c(S(N)=O)c1 (stereo partly specified)
activation [1]: 7.68% (inactive)

CN1CCC2(CC1)CCN(C(=O)c1ccncc1)CC2
activation [1]: 7.12% (inactive)

CS(=O)(=O)Nc1cccc(-c2nc(Nc3ccccc3)c3ccccc3n2)c1
Potency [2]: inactive
activation [1]: 6.74% (inactive)
Potency [3]: inactive

CO/N=C(\C(=O)N[C@@H]1C(=O)N2C(C(=O)O)=C(COC(N)=O)CS[C@@H]12)c1ccco1
activation [1]: 3.41% (inactive)

COc1ccc(CNc2ncncc2-c2ccccc2CN(C)C)c(OC)c1
Potency [2]: inactive
Potency [3]: inactive

CN(C)c1ccc(-c2nccc(NCc3ccccc3)n2)cc1
Potency [2]: inactive
Potency [3]: inactive

Cc1ncc([N+](=O)[O-])n1C[C@H](O)CCl
activation [1]: -4.65% (inactive)

CC(=C(CCOP(=O)(O)O)SC(=O)c1ccccc1)N(C=O)Cc1cnc(C)nc1N
Potency [2]: inactive
Potency [3]: inactive

O[C@H](c1cc(C(F)(F)F)nc2c(C(F)(F)F)cccc12)[C@H]1CCCCN1
Potency [4]: 89.4 nM (active)
remaining parasite growth % (stronger effect = lower value) [5]: -0.0865%
activity, percent of control [6]: 1.34%
remaining proliferation (% of control), lower = more inhibition [7]: 0.677%
parasite growth, % of DMSO control [8]: 8.08%
parasite growth remaining, % of DMSO control (lower = more inhibition) [9]: 8.4%
parasite growth, % of control (lower = inhibition) [10]: 18.7%
growth, % of control [11]: 4.87%

From PubChem BioAssay (NCATS)
